Source: ChEMBL document CHEMBL1961873, “Compounds: GSK PKIS; Assays: Nanosyn kinase panel” (2012)

Each molecule was assayed against Ribosomal protein S6 kinase alpha-2 (Homo sapiens) (UniProt Q15349). Conditions: at 0.1 µM.
Chain of Ribosomal protein S6 kinase alpha-2 (Homo sapiens) (Q15349 whole entry): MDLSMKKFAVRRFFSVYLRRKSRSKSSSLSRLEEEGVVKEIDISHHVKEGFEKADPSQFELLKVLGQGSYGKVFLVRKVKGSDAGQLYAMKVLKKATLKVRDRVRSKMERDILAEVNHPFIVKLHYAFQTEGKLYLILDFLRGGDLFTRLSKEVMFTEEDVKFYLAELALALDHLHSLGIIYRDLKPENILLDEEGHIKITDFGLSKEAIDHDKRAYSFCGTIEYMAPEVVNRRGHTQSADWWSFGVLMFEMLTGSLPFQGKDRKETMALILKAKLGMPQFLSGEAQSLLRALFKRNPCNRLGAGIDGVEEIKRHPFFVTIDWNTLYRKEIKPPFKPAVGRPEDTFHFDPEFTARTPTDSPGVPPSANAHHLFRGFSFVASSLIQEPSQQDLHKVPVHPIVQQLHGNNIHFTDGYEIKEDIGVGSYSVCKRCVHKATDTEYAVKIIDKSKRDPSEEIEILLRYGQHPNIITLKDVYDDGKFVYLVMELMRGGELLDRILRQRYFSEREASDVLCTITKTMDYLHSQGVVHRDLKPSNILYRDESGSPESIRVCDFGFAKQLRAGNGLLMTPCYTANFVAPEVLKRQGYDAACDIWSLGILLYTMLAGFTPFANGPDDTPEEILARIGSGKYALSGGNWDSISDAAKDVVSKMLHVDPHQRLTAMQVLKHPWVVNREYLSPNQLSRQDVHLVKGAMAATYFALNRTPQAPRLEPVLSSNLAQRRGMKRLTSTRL

Compound	inhibition [%]
NC(=O)Cc1ccccc1Oc1nccc(-c2c(-c3ccc(F)cc3)ncn2C2CCNCC2)n1	1.2
C[C@@H](Oc1cc(-n2cnc3ccc(OC4CCN(C)CC4)cc32)sc1C(N)=O)c1ccccc1Cl	4.54
NS(=O)(=O)c1ccc(N/N=C2\C(=O)Nc3ccc(-c4cnco4)cc32)cc1	1.5
NS(=O)(=O)c1ccc(Nc2cc(-c3ccc(O)c(F)c3)n[nH]2)cc1	16.5
CCS(=O)(=O)c1ccc(OC)c(Nc2ncc(-c3ccccc3Cl)o2)c1	0.2
COc1cc(Nc2ncc3c(C)nc(-c4cccc(C(F)(F)F)c4)n3n2)cc(OC)c1OC	7.09
Cc1ccc(C(=O)NC2CCC2)cc1-c1ccc(C(=O)NCC2CC2)cc1	1.58
C[C@@H](Oc1cc(-n2cnc3ccc(OCC4CCN(C)CC4)cc32)sc1C(N)=O)c1ccccc1Cl	5.72
Fc1ccc(-c2ncn(C3CCNCC3)c2-c2ccnc(Oc3ccc4c(c3)OCO4)n2)cc1	2.81
CCS(=O)(=O)c1ccc(OC)c(Nc2ncc(-c3cccc(-c4ccccc4F)c3)o2)c1	0.3
CN(c1ccc(NC(=O)Nc2c(Cl)cccc2Cl)cc1)c1ccnc(Nc2cccc(CS(C)(=O)=O)c2)n1	-2.19
O=C(NCC1CC1)c1ccc(-c2cccc(C(=O)NC3CC3)c2)cc1	0.67
COc1ccc2cc(-c3c(-c4ccncc4)nc(-c4ccc(S(C)(=O)=O)cc4C)n3C)ccc2c1	3.42
NC(=O)c1ccc(Oc2nccc(-c3c(-c4ccc(F)cc4)ncn3C3CCNCC3)n2)cc1	3.21
Nc1nccc(-c2c(-c3ccc(F)cc3)ncn2C2CCC(O)CC2)n1 (stereo not drawn)	-0.62
COc1cc2ncn(-c3cc(OCCc4ccccc4)c(C(N)=O)s3)c2cc1OC	1.71
Cc1ccc(NC(=O)c2ccoc2)cc1-c1ccc(C(=O)NCC2CC2)cc1	2

Compound	inhibition [%]
COc1cc(Nc2ncc(-c3ccccc3)o2)cc(OC)c1OC	0.65
O=C(Nc1n[nH]c2nc(-c3ccc(O)cc3)c(Br)cc12)C1CC1	22.4
CCc1nccc2c1nc(-c1nonc1N)n2CC	3.79
COc1ccc(C2=C(N3CCc4ccccc43)C(=O)NC2=O)cc1	2.16
COc1ccc(-c2ccc3c(NC(=O)C4CC4)n[nH]c3n2)cc1	1.1
COc1cc2ncn(-c3cc(OCc4ccccc4C(F)(F)F)c(C(C)=O)s3)c2cc1OC	2.48
Fc1ccc(-c2ncn(C3CCNCC3)c2-c2ccnc(Oc3ccc(Oc4ccccc4)cc3)n2)cc1	3.61
COc1cc2ncn(-c3cc(OCc4cccs4)c(C(N)=O)s3)c2cc1OC	2.98
O=C(Nc1ccc(Oc2ccc3[nH]c(NC(=O)c4ccccc4)nc3c2)cc1)Nc1cc(C(F)(F)F)ccc1F	3.12
Fc1ccc(-c2nc3n(c2-c2ccncc2)CCS3)cc1	3.31
Fc1ccc(-c2ncn(C3CCNCC3)c2-c2ccnc(Oc3ccc(F)c(F)c3)n2)cc1	2.41
COc1cccc(/C=N/Nc2ncnc3c2cnn3-c2cccc(OC)c2)c1	1.64
C/C(Nc1ccc(S(N)(=O)=O)cc1)=C1/C(=O)Nc2ccccc21	2.22
NS(=O)(=O)c1ccc(N/N=C2\C(=O)Nc3ccc(C(=O)NCCCn4ccnc4)cc32)cc1	3.97
CN(C)CCOc1ccc(-c2cc(-c3ccc4c(c3)CCC4=NO)c(-c3ccncc3)o2)cc1	-0.08
COc1ccc2cc(-c3c(-c4ccncc4)nc(-c4ccc([S+](C)[O-])cc4C)n3C)ccc2c1 (stereo not drawn)	0.02
FC(F)(F)c1cccc(Nc2nccc(-c3cnn4nc(-c5ccccc5)ccc34)n2)c1	1.39

What follows are molecules tested against Ribosomal protein S6 kinase alpha-2 (Homo sapiens) (UniProt Q15349). Conditions: at 1 µM.

Compound	inhibition [%]
NC(=O)Cc1ccccc1Oc1nccc(-c2c(-c3ccc(F)cc3)ncn2C2CCNCC2)n1	3.57
C[C@@H](Oc1cc(-n2cnc3ccc(OC4CCN(C)CC4)cc32)sc1C(N)=O)c1ccccc1Cl	20.2
NS(=O)(=O)c1ccc(N/N=C2\C(=O)Nc3ccc(-c4cnco4)cc32)cc1	7.28
NS(=O)(=O)c1ccc(Nc2cc(-c3ccc(O)c(F)c3)n[nH]2)cc1	63.5
CCS(=O)(=O)c1ccc(OC)c(Nc2ncc(-c3ccccc3Cl)o2)c1	4.26
COc1cc(Nc2ncc3c(C)nc(-c4cccc(C(F)(F)F)c4)n3n2)cc(OC)c1OC	37.1
Cc1ccc(C(=O)NC2CCC2)cc1-c1ccc(C(=O)NCC2CC2)cc1	2.68
C[C@@H](Oc1cc(-n2cnc3ccc(OCC4CCN(C)CC4)cc32)sc1C(N)=O)c1ccccc1Cl	22.4
Fc1ccc(-c2ncn(C3CCNCC3)c2-c2ccnc(Oc3ccc4c(c3)OCO4)n2)cc1	4.39
CCS(=O)(=O)c1ccc(OC)c(Nc2ncc(-c3cccc(-c4ccccc4F)c3)o2)c1	2.3
CN(c1ccc(NC(=O)Nc2c(Cl)cccc2Cl)cc1)c1ccnc(Nc2cccc(CS(C)(=O)=O)c2)n1	1.78
O=C(NCC1CC1)c1ccc(-c2cccc(C(=O)NC3CC3)c2)cc1	0.58
COc1ccc2cc(-c3c(-c4ccncc4)nc(-c4ccc(S(C)(=O)=O)cc4C)n3C)ccc2c1	3.72
NC(=O)c1ccc(Oc2nccc(-c3c(-c4ccc(F)cc4)ncn3C3CCNCC3)n2)cc1	4.43
Nc1nccc(-c2c(-c3ccc(F)cc3)ncn2C2CCC(O)CC2)n1 (stereo not drawn)	0.59
COc1cc2ncn(-c3cc(OCCc4ccccc4)c(C(N)=O)s3)c2cc1OC	1.86
Cc1ccc(NC(=O)c2ccoc2)cc1-c1ccc(C(=O)NCC2CC2)cc1	1.72

Compound	inhibition [%]
COc1cc(Nc2ncc(-c3ccccc3)o2)cc(OC)c1OC	6.88
O=C(Nc1n[nH]c2nc(-c3ccc(O)cc3)c(Br)cc12)C1CC1	70.6
CCc1nccc2c1nc(-c1nonc1N)n2CC	26.9
COc1ccc(C2=C(N3CCc4ccccc43)C(=O)NC2=O)cc1	3.86
COc1ccc(-c2ccc3c(NC(=O)C4CC4)n[nH]c3n2)cc1	1.69
COc1cc2ncn(-c3cc(OCc4ccccc4C(F)(F)F)c(C(C)=O)s3)c2cc1OC	2.5
Fc1ccc(-c2ncn(C3CCNCC3)c2-c2ccnc(Oc3ccc(Oc4ccccc4)cc3)n2)cc1	3.8
COc1cc2ncn(-c3cc(OCc4cccs4)c(C(N)=O)s3)c2cc1OC	9.31
O=C(Nc1ccc(Oc2ccc3[nH]c(NC(=O)c4ccccc4)nc3c2)cc1)Nc1cc(C(F)(F)F)ccc1F	20.5
Fc1ccc(-c2nc3n(c2-c2ccncc2)CCS3)cc1	4.36
Fc1ccc(-c2ncn(C3CCNCC3)c2-c2ccnc(Oc3ccc(F)c(F)c3)n2)cc1	2.42
COc1cccc(/C=N/Nc2ncnc3c2cnn3-c2cccc(OC)c2)c1	2.21
C/C(Nc1ccc(S(N)(=O)=O)cc1)=C1/C(=O)Nc2ccccc21	23.4
NS(=O)(=O)c1ccc(N/N=C2\C(=O)Nc3ccc(C(=O)NCCCn4ccnc4)cc32)cc1	12.8
CN(C)CCOc1ccc(-c2cc(-c3ccc4c(c3)CCC4=NO)c(-c3ccncc3)o2)cc1	0.83
COc1ccc2cc(-c3c(-c4ccncc4)nc(-c4ccc([S+](C)[O-])cc4C)n3C)ccc2c1 (stereo not drawn)	-0.67
FC(F)(F)c1cccc(Nc2nccc(-c3cnn4nc(-c5ccccc5)ccc34)n2)c1	2.04
